Bioassay records (PubChem BioAssay)
TNAP act DEA = activators of human TNAP at intermediate phosphate acceptor; purified TNAP, CDP-star luminescence, 100 mM DEA, 30 min; stronger effect = higher value; scale: 0 levamisole-inhibited, 1 vehicle-only enzyme; activation factor at 20 µM; 64,000 tested, under 10 active;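 active = activation factor of at least 2 at 20 µM, relative to controls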
NFkB transloc pot = enhances IL-1B driven NFkB nuclear translocation; HUVEC IL-1B NFkB p65 nuclear translocation imaging; activation, % at 2 µM; 94,000 compounds, 0.3% hits; AID 819;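 active = activation above 40%, about the mean plus 3 SD, also judged a hit on visual image review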;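 note: percent activation is computed from the nuclear over cytoplasmic p65 intensity ratio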
PLAP activator = human PLAP activation. P05187. purified PLAP enzyme, luminescent substrate read-out; stronger effect = higher value. activation fold at 20 µM. 96,000 compounds, 1.2% hits; in the data active = activation fold above about 2
Target sequence (P05187 whole entry, looked up): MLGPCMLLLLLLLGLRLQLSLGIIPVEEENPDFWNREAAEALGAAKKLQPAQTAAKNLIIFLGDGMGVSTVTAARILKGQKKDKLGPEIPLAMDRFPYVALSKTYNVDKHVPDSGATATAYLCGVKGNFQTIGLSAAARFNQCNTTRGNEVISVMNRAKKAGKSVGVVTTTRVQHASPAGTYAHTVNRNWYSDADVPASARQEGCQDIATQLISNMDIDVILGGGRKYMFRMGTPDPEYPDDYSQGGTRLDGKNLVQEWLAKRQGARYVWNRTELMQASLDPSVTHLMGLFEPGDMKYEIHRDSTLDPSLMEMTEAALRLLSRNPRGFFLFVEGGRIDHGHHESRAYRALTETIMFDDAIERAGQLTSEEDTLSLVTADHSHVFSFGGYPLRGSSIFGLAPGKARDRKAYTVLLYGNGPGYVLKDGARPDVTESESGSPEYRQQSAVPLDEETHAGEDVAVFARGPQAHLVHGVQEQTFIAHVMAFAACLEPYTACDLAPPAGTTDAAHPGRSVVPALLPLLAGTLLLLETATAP
IL1B cytotox = toxic to HUVEC cells under IL-1B stimulation; HUVEC cell count loss, Hoechst imaging, IL-1B stimulated; 94,000 compounds, 0.41% hits; AID 845; cell count reduction, % at 2 µM;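 active = cell count reduction more than 3 SD above the screen-wide mean, cut at about 70% in these data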;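 note: normalized per plate to untreated control cells as the no-loss baseline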
IL1B NFkB inh = blocks IL-1B driven NFkB nuclear translocation in HUVEC cells; AID 796; HUVEC IL-1B NFkB p65 nuclear translocation imaging; 94,000 compounds, 0.43% hits; inhibition, % at 2 µM;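 active = inhibition above about 30% together with a positive call from visual inspection of the well image, limit read from the data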;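 note: nuclear over cytoplasmic p65 intensity ratio measured by imaging; 0% = IL-1B stimulated DMSO wells and 100% = unstimulated DMSO wells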
Numbers without * were called inactive; x = no result given; ! = a repeat was not active. Only some compounds are listed: those with a hit (about 2.1% of all), similar ones and a draw of the others.

SMILES	TNAP act DEA	NFkB transloc pot	PLAP activator	IL1B cytotox	IL1B NFkB inh
Cc1sc2ncn(CCn3cnc4sc(C)c(C)c4c3=O)c(=O)c2c1C	0.9	-57	1.2	9	57*
CC/C(=C\C(=O)c1cccnc1)Nc1ccc(C)c(C)c1	0.8	36	1.5	-37	-36
COc1ccc(-c2nnc(SCC(=O)Nc3ccc4c(c3)OCCO4)n2N)cc1OC	x	-1	0.9	9	1
COc1ccc(OC)c(C2C3=C(CCCC3=O)Nc3nc4ccccc4n32)c1 (configuration not stated)	0.9	x	x	x	x
CC1CCN(C2CC(=O)N(c3ccc(Br)cc3Br)C2=O)CC1 (configuration not stated)	1	x	x	x	x
CCC(C)(C)NC(=O)C(OC(=O)c1cc2sccc2n1C)c1ccc(OC)cc1 (configuration not stated)	0.9	1	0.9	-10	-1
CC(C)(Oc1ccc(Cl)cc1)C(=O)N/N=C/c1cn[nH]c1-c1ccccc1	x	5	2.8*	-22	-5
O=C(Nc1ncccc1Cl)C(Sc1ccccc1)c1ccccc1 (configuration not stated)	x	x	0.9	x	x
CC1=Nn2c(nc(-c3ccccc3)c2-c2ccccc2)N(CC(N)=O)C(=O)C1	1	21	1.3	-2	-21
O=C(Nc1ccc2c(c1)OCO2)C1CCN(S(=O)(=O)Cc2ccccc2)CC1	0.9	3	0.9	7	-3
CCNC(=S)NNC(=O)c1ccc(OC(F)F)cc1	x	10	2.3*	-5	-10
O=C(COC(=O)CCC(=O)c1cccs1)Nc1cc(S(=O)(=O)N2CCOCC2)ccc1Cl	x	-1	1.5	-5	1
CCOC(=O)c1ccc(N2C(=O)c3n[nH]c(C)c3C2c2ccc(OC)c(OC)c2)cc1 (configuration not stated)	1	6	x	-30	-6
CC(C)C(NS(=O)(=O)c1cccc2nsnc12)C(=O)Nc1nc2ccc(Cl)cc2s1 (configuration not stated)	x	38	0.9	-6	-38
Cn1c(-c2sc3ccccc3c2Cl)n[nH]c1=S	x	10	1.5	-15	-10
COc1ccc(-c2nn(-c3ccccc3)cc2C(=O)NCCCn2ccnc2)cc1	1.1	-10	2.6*	12	10
O=C(O)c1ccc(C(=O)O)c(C(=O)c2ccccc2)c1	x	-19	1	80*	19
Cc1cc(NC(=O)CSc2ccc3nnc(-c4cccs4)n3n2)no1	1	17	1.3	-46	-17
O=S(=O)(NCc1cccnc1)c1cc(Cl)ccc1Cl	0.8	6	0.9	-4	-6
Cc1ccc(S(=O)(=O)N2CCOCC2)cc1NC(=O)Cn1ccsc1=N	x	40*	1.1	-4	-40
Cc1cc(C)c(S(C)(=O)=O)c(Oc2ccc(C(C)(C)C)cc2)n1	x	-7	1.1	2	7
CC1CCN(C(=O)CSc2nnc(CNc3ccc(F)cc3)n2Cc2ccco2)CC1	x	-32	1.2	84*	32*
COc1cccc(-c2nn(C)c3sc(C(=O)NCc4ccc5c(c4)OCO5)cc23)c1	0.9	-7	2.2*	-6	7
COC(=O)c1[nH]c2ccc(C)cc2c1NS(=O)(=O)c1ccc(F)c(C)c1	0.8	-6	1	-4	6
Cc1ccc(CNS(=O)(=O)/C=C/c2ccc3c(c2)OCO3)cc1	x	x	0.9	x	x
SMILES	TNAP act DEA	NFkB transloc pot	PLAP activator	IL1B cytotox	IL1B NFkB inh
Cn1c(COc2ccc3ccccc3c2)nnc1SCC(N)=O	0.9	-9	0.9	-9	9
Cc1cc(Cl)c(S(=O)(=O)N2CCN(c3ccccc3)CC2)cc1OCC(N)=O	x	6	x	2	-6
COc1ccc(NC(=O)C2Cc3ccccc3CN2C(=O)c2ccccc2)cn1 (configuration not stated)	1	-10	1	7	10
COc1ccc2c(c1)C1(Nc3ccccc3-c3nc4ccccc4n31)C(=O)N2 (configuration not stated)	0.9	-16	1.1	71*	16
O=C(NNc1nc2ccccc2s1)C1CC1	x	13	2.2*	-17	-13
N#CCCn1c(=S)[nH]c2ccccc21	x	-4	2.6*	-8	4
COc1ccc(S(=O)(=O)N(C)CC(=O)N2CCN(Cc3ccccc3)CC2)cc1C	x	3	2*	9	-3
COCc1cc(Sc2c(Cl)cccc2Cl)nc(-c2ccccc2)n1	x	7	0.9	88*	-7
COCCn1c(N)c(C(=O)NCC2CCCO2)c2nc3ccccc3nc21 (configuration not stated)	1	-5	1.5	1	5
COc1ccccc1NC(=O)C(C)NS(=O)(=O)c1ccccc1 (configuration not stated)	1	-8	1.1	73*	8
COc1ccc(OC)c(N(CC(=O)Nc2cccnc2)S(=O)(=O)c2ccc(C)cc2)c1	x	-59	0.9	2	60*
Clc1ccccc1OCCn1ccnc1	0.9	-11	0.8	16	11
COc1ccc(-c2c(C#N)c(SCC(=O)Nc3ccccc3)nc3c2CCCC3)cc1	x	-5	x	6	5
COc1ccc2c(c1)c1ncn(CCN3CCNCC3)c(=O)c1n2C	x	-16	1	92*	16
Cc1ccc2c(C)ccc(O)c2n1	x	-1	1.3	76*	1
COc1ccc(OC)c(CNCCNC(=O)c2ccco2)c1	x	-2	0.9	-11	2
CCCN(CCC)CCNc1c(NC2CCN(C(=O)OCC)CC2)c(=O)c1=O	x	11	1.6	4	-11
Cc1c(NC2=NC(C)(C)Cc3ccccc32)c(=O)n(-c2ccccc2)n1C	x	-5	x	-23	5
CN(C)CCNc1nc2c(c(=O)[nH]c(=O)n2C)n1CC(O)COc1ccc(Cl)cc1 (configuration not stated)	1	10	1.2	-94	-10
CN(C)Cc1cnc2ccc(Cl)cn12	x	-97	1	87*	97*
Cc1ccc(NC(=O)N2CCN(Cc3ccc4c(c3)OCO4)CC2)cc1	x	5	2*	-14	-5
O=C(C1CCCO1)N1CCN(Cc2c(O)ccc3ccccc23)CC1 (configuration not stated)	x	-13	2.4*	-8	13
Cc1nn(C)cc1/C=N\NC(=O)c1ccc2c(c1)c(C)c(C)n2Cc1ccccc1	x	25	x	2	-25
O=C(c1ccc(Br)s1)N1CCN(C/C=C/c2ccccc2)CC1	x	19	2*	-25	-19
Sc1oc(-c2ccccc2)cc1C=Nc1ccccc1	x	3	0.8	-10	-3
SMILES	TNAP act DEA	NFkB transloc pot	PLAP activator	IL1B cytotox	IL1B NFkB inh
Cc1sc(NC(=O)C2CC=CCC2C(=O)O)c(C(=O)OC(C)C)c1C (configuration not stated)	x	6	1.2	3	-6
Cc1ccc(C2=NNC(C(O)C(O)C(O)C(O)CO)S2)cc1 (configuration not stated)	x	8	2*	-3	-8
O=C(c1sc2ccccc2c1Cl)N(Cc1ccccc1)C1CCS(=O)(=O)C1 (configuration not stated)	x	-66	1.2	10	66*
O=C(N/N=C/C(Br)=C/c1ccccc1)c1n[nH]c2c1CCC2	x	-41	1.5	16	40*
CCOC(=O)c1ccccc1-n1c(C)cc(C2N=C(N)Nc3nc4ccccc4n32)c1C (configuration not stated)	x	14	2.5*	-4	-14
CN(C)CCn1c(NC(=O)c2ccc(Cl)cc2)nc2ccccc21	x	8	2.3*	-10	-8
